Screening results from PubChem BioAssay.
A selection: hits, their analogues and other compounds. The true share with any hit is near 12%.
JMJD2A Tudor inh: blocks the human JMJD2A Tudor domain; AlphaScreen JMJD2A-Tudor / H3K4me3 peptide binding; hit rate 4.4% among 390,000; O75164; Potency, µM (doses to about 114 µM), inactives show at the top dose activity change, negative = inhibition, usual class: inhibitors; AID 504339; further: on the % scale 0 is the no-effect control and ±100 the full control effect; nearly all actives have a fitted effect of over 50% in size
TDP1 block: inhibitors of human tyrosyl-DNA phosphodiesterase TDP1; Q9NUW8; recombinant TDP1, AlphaScreen DNA substrate cleavage; hit rate 0.28% among 350,000; Potency, µM (titrated, usually from 130 µM), for the others: at the highest dose activity change, negative = inhibition, actives largely listed as inhibitors; further: on the % scale 0 is the no-effect control and ±100 the full control effect; nearly all actives have a fitted effect of over 40% in size
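Recombinant human Tdp1 (E. coli-expressed, 1 nM final) preincubated with compounds 15 min at room temperature, then 5'-biotin/3'-phosphotyrosine-FITC DNA substrate (15 nM final) added for 5 min. AlphaScreen beads (10 ug/ml final) added 10 min; cleavage lowers signal.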
BAZ2B inh: BAZ2B (human) inhibition. Q9UIF8. Potency, µM (top dose mostly 114 µM), inactives show top-dose activity change, negative = inhibition, hits mostly inhibitors. AID 504333. hit rate 4.4% among 360,000. AlphaScreen BAZ2B-H3K14Ac peptide displacement; further: on the % scale 0 is the no-effect control and ±100 the full control effect; nearly all actives have a fitted effect of over 60% in size
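Complex of BAZ2B and biotin-H3K14Ac (50 nM apiece) forms over 30 min at RT, then faces library compounds up to 110 uM for another 30 min; AlphaScreen beads added, 20 min dark incubation, luminescence read.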
HP1b binding inh: HP1-beta chromodomain-methylated histone interaction inhibition | hit rate 0.56% among 390,000 | Potency, µM (highest dose often 114 µM), for inactives: top-dose activity change, negative = inhibition, hits mostly inhibitors | AlphaScreen HP1-beta / biotin-H3K9me3 peptide binding | AID 540317; further: nearly all actives have a fitted effect of over 70% in size
Target sequence (P83916 whole entry, looked up): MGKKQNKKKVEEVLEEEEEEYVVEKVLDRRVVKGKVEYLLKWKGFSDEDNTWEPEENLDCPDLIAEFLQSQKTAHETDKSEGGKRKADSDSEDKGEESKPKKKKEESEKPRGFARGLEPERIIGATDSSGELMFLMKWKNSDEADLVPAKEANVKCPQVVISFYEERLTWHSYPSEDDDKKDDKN
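HP1-beta protein (50 nM final) preincubated 30 min at room temperature with biotinylated H3(1-18)K9me3 peptide (50 nM) in PBS pH 7.4, 0.01% Tween-20, then compound added for 30 min. AlphaScreen streptavidin donor/nickel chelate acceptor beads (10 ug/mL final), 30 min dark, luminescence read.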
G9a block: inhibitors of human histone lysine methyltransferase G9a; Q96KQ7; G9a H3K9 monomethylation, AlphaScreen, 2 h; Potency, µM (doses to about 102 µM), without a hit: top-dose activity, negative = inhibition, most hits filed as inhibitors; hit rate 8.8% among 350,000; further: on the % scale 0 is the no-effect control and ±100 the full control effect; nearly all actives have a fitted effect of over 75% in size
Target sequence (Q96KQ7 913-1193 limits assumed): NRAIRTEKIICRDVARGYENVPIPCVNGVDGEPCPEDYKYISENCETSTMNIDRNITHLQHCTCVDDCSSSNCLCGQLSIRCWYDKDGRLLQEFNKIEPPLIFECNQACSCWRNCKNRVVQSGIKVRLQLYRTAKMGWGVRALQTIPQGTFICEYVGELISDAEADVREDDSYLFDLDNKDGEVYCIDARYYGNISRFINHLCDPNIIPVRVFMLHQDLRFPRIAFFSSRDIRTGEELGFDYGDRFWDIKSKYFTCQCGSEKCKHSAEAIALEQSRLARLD
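Using a bead-based AlphaScreen, monomethylated H3K9 product from 2 h room-temperature reactions (G9a 20 nM, peptide 500 nM, SAM 20 uM) was detected with 0.5 ug/mL rabbit anti-H3K9me1 antibody.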
Sfp inh: inhibitors of Bacillus subtilis Sfp phosphopantetheinyl transferase | Q9F4F7 | Biochemical Sfp PPTase activity, qHTS | Potency, µM, for the others: largest response in the series, negative = inhibition, usual class: inhibitors | hit rate 3.5% among 310,000 | AID 1490;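 further: the enzyme is Sfp with the accession as filed and its product quenches rhodamine fluorescence; 0% = enzyme reaction without inhibitor and -100% = no enzyme wells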
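With Hepes-Na pH 7.6 buffer containing 10 mM MgCl2, Sfp (15 nM) modified BHQ-2-YbbR (12.5 uM) using rhodamine-CoA (5 uM). Two reads 30 minutes apart at 525/598 nm yielded each well's rate.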
* marks the source's active call; other numbers are inactive results; u = inconclusive; x = not tested or not shown; [ ] = another dose, or the depositor's remark. The call rests on the fitted dose curve; in most records, active means well fitted curve in the direction sought with a large enough effect; inconclusive means small, poorly fitted or top-dose-only effect, or another doubt; inactive means no such curve, though single readings can be large; an effect the other way counts as inactive or inconclusive. Potency means the concentration at half of the fitted maximal effect.

SMILES	JMJD2A Tudor inh	TDP1 block	BAZ2B inh	HP1b binding inh	G9a block	Sfp inh
Nc1ccc(Nc2nc3ccccc3[nH]2)cc1	56µM*	10%	45µM*	u	x	-3%
O=C(Nc1ccc(F)cc1F)c1cccc2c1C(=O)N(C1CCCCC1)C2	-22%	-7%	x	28%	-1%[59 µM]	x
CNc1ccccc1	-5%	0%	-4%	20%	9%[0.501 µM]	x
CCOc1ccc(-n2cc(C(=O)NC(C)C)c3cc(OC)c(OC)cc3c2=O)cc1	20µM*	1%	0%	-12%	-40%	12%
O=C1CCSc2ccc(S(=O)(=O)Nc3cccc(C(F)(F)F)c3)cc2N1	3%	1%	7%[57.1 µM]	36%	1%[59 µM]	x
COc1ccccc1NC(=S)NC(=O)CCc1ccccc1	5%	-5%	-18%	44%	-20%	3%
COc1ccccc1C1C(C#N)=C(N)N(N(C)C)C2=C1C(=O)CC(C)(C)C2 (centres undefined)	-23%	x	-5%	14%	-9%	1%
COc1ccc(-c2csc(NC(=O)CSc3n[nH]c(N)n3)n2)cc1	10µM*	5%	-8%	79µM*	8.9µM*	-20%
COc1ccc(Nc2nc(N)nc(CN3CCN(c4ccc(F)cc4)CC3)n2)cc1	u	6%	u	20%	u	21%
CCOC(=O)c1c(-c2ccc(C)o2)csc1NC(=S)NC(=O)N(C)C	u	10%	45µM*	u	u	56µM*
O=C(CSc1nc2c(oc3ccccc32)c(=O)n1CC1CCCO1)NCc1ccc(F)cc1 (centres undefined)	-17%	x	11%	6%	5%[0.501 µM]	x
CCOC(=O)Cn1c(=O)n(Cc2ccco2)c(=O)c2ccc(C(=O)NCCc3ccccc3)cc21	-23%	7%	-4%	5%	-17%[0.0925 µM]	56µM*
COc1cccc(OC)c1C(=O)NNS(=O)(=O)c1ccc2ccccc2c1	-19%	1%	-14%	29%	-6%[0.501 µM]	9%
O=C(CSc1ccc2nnc(-c3cccc(F)c3)n2n1)NCC1CCCO1 (centres undefined)	32µM*	6%	-4%	u	5µM*	u
CCOc1ccc(N2C(=O)CC(N3CCN(c4ccc([N+](=O)[O-])cc4)CC3)C2=O)cc1 (centres undefined)	-18%	x	-25%	35%	7.9µM*	-13%
Cc1[nH]n(C(N)=S)c(=O)c1N=Nc1cc(-c2ccc(Br)cc2)[nH]n1	u	8%	x	u	-49%	4%
Cn1cc(Cl)c(C(=O)NC(=S)Nc2sc3c(c2C#N)CCCCC3)n1	-32%	-3%	-30%	-24%	21%[59 µM]	u
CN(C)c1cccc(NC(=O)c2cccc3ccccc23)c1	22µM*	x	28µM*	50µM*	32µM*	-3%
Cc1ccc(/C=C2\SC(=O)N(CCNC(=O)C3CSC4(C)CCC(=O)N34)C2=O)cc1 (centres undefined)	-18%	2%	-24%	13%	35µM*	x
O=C(NCc1ccc2c(c1)OCO2)c1nc(S(=O)(=O)Cc2ccccc2F)ncc1Cl	6%	3%	-36%	37%	18µM*	25µM*
CC(C)NC(=S)N1CCN(C/C=C/c2ccccc2)CC1	-14%	8%	-19%	42%	5%	16%
COc1ccc(/C=N/N2CCN(c3ccccc3)CC2)cc1Br	-8%	x	4%	18%	-7%	10%
Cc1cccc(NC2=C(NC(=O)c3ccccc3)C(=O)c3ccccc3C2=O)c1	25µM*	9%	28µM*	50µM*	3.2µM*	20µM*
COc1ccc(CCN(C)C(=O)c2cncc(Br)c2)cc1OC	-7%	8%	5%	31%	11%	13%
CCOC(=O)c1c(NC(=O)c2ccccc2Br)sc2c1CCc1ccccc1-2	-13%	x	9%	-4%	1.4µM*	40µM*
SMILES	JMJD2A Tudor inh	TDP1 block	BAZ2B inh	HP1b binding inh	G9a block	Sfp inh
C#CCOCCOCCOCCNc1nc(N2CCN(C(=O)[C@H]([C@@H](C)CC)n3cc([C@@H](N)Cc4ccc(O)cc4)nn3)CC2)nc(N2CCN(C(=O)[C@H](Cc3ccc(O)cc3)n3cc([C@@H](N)C(C)CC)nn3)CC2)n1 (some centres undefined)	22µM*	6%	79µM*	8%	u	0%
O=C(CCN1CCCCO1)N1CCCC(Nc2ccc(F)cc2)C1 (centres undefined)	-3%	2%[56.1 µM]	-2%	39%	-20%	2%
O=C(NCCCc1ccccc1)c1ccc(CS(=O)Cc2ccccc2Cl)o1 (centres undefined)	-12%	2%	-14%	42%	x	14%
COc1ccc(-c2nc(N3CCN(C)CC3)sc2-c2ccc(OC)cc2)cc1	22µM*	20%	28µM*	50µM*	14µM*	u
COc1cccc(N=Cc2nc(-c3ccccc3)oc2OC(C)=O)c1	-11%	6%	-2%	26%	50µM*	-16%
Cc1ccc(CCNS(=O)(=O)c2cc3c(cc2C)NC(=O)CO3)cc1	-12%	x	5%	30%	x	6%
CCN1CCN(C(=O)N2CCOCC2)CC1	-2%	-1%	-8%	12%	x	4%
CC(=S)c1c(C)cc2cc(C)ccn12	25µM*	11%	10µM*	22µM*	u	u
CN1C(C(=O)NCc2ccc(OC(F)(F)F)cc2)CC2Cn3c(nc4cc(Cl)c(Cl)cc43)C21 (centres undefined)	-30%	5%	1%	12%	-8%[12.7 µM]	u
CCn1c(/C=C2\C(=O)N(C)c3ccccc32)nc2ccccc2c1=O	u	7%	56µM*	-12%	-16%[59 µM]	13%
O=[N+]([O-])c1ccc(NN=C(c2ccccc2)c2ccccc2)nc1	-5%	x	x	23%	x	x
CCCCCOC(=O)c1[nH]c2c(c1C)C(=O)CC(c1ccco1)C2 (centres undefined)	35µM*	-1%	56µM*	u	40µM*	u
COc1ccc(OC)c(S(=O)(=O)NCC(c2cccs2)N2CCc3ccccc3C2)c1 (centres undefined)	-16%	x	-4%	22%	8%[2.33 µM]	x
O=C1CC(/C=C/c2ccc([N+](=O)[O-])cc2)=Nc2ccccc2N1	-10%[11.4 µM]	7%	u	-14%	x	22µM*
C=CCN1c2ccccc2[C@]23C[C@@H](C(=O)OC)N(S(=O)(=O)c4ccc(C(F)(F)F)cc4)C2=NC(C(=O)OC)=C(C(=O)OC)[C@H]13	x	9%[12.3 µM]	x	x	x	1%
C#CCOCCOCCOCCNc1nc(N2CCN(C(=O)[C@H](CCCCN)n3cc([C@@H](N)[C@H](C)CC)nn3)CC2)nc(N2CCN(C(=O)[C@H](CCC(=O)O)n3cc([C@@H](N)CCCCN)nn3)CC2)n1	u	2%	x	65%	x	x
CCc1nc2sc(C(C)=O)c(N)c2c2c1CCCC2	30%	3%	-6%	91%	0%[12.7 µM]	-22%
Cc1sccc1C1C(C#N)=C(N)SC(N)=C1C#N	x	1%	-35%	x	1.1µM*	18µM*
CCN1CCN(C(=O)c2cc(-c3ccco3)nc3ccccc23)CC1	-35%	-16%	71µM*	-3%	u	x
COc1ccc(CN2CCc3c(c(=O)n4ncc(C(=O)N5CCN(c6ccccc6OC)CC5)c4n3C)C2)cc1	-15%	4%	-16%	14%[57 µM]	-8%[59 µM]	x
CC(C)[C@H](NC(=O)c1ccc(Cl)cc1)C(=O)OCC(=O)N1CCN(c2ccccc2)CC1	-22%	2%	x	-2%	x	x
